PubChem BioAssay (NCATS)
Results filed as inconclusive are left out. Calls of active or inactive are those of the source. Calls follow the shape of the dose curve; as a rule, active = well fitted cell-killing curve with a large enough effect; inconclusive = small, poorly fitted or top-dose-only effect, or effect the other way; inactive = flat fitted curve, though single readings scatter.

Experiment: qHTS for Inhibitors of ATXN expression: Validation of Cytotoxic Assay (AID 588349)
Conditions: cytotoxicity counter-screen for ATXN expression inhibitors, cell viability; series mostly up to 57.1 µM; activity change, negative = cytotoxicity: at the top concentration
Excerpt: Spinocerebellar ataxia type 2 (SCA2) is a multisystem neurodegenerative disease caused by a dominantly-acting mutation leading to expansion of a polyQ domain in the ataxin-2 protein (ATXN2). SCA2 patients develop progressive ataxia and later lose function in other neuronal systems. Prominent parkinsonian signs develop in some patients. Similar to many neurodegenerative disorders, no symptomatic or disease-modifying treatments are known.
The primary objective of project is to identify compounds inhibiting ATXN2 expression and to test them for efficacy in SCA2 mouse models. To this end, in a collaboration between Dr. Daniel Scoles and scientists at NCGC, a cell-based assay adapted to high-throughput screening has been developed to screen the NIH Molecular Libraries Small Molecule Repository (MLSMR). Confirmed qHTS active compounds will be tested for toxicity against the human neuron-like SH-SY5Y cell line. This line is the parental cell type used to generate the transgenic line used in the primary assay, and so should provide an isogenic control to test the inherent toxicity of qHTS actives.
NIH Chemical Genomics Center [NCGC]
NIH Molecular Libraries Probe Centers Network [MLPCN]
Assay Submitter (PI): Stefan Pulst and Daniel Scoles, University of Utah
HEK293 cultured cells will be dosed with titrated compounds and incubated for 72 hr at 37 degrees C. Toxicity will be assessed using the CellTiter Glo kit (Promega), which uses intracellular ATP concentration as a viability marker.
% is scaled to controls: 0 for no effect and ±100 for the full control effect; potency is read from the fitted curve at half-maximal effect.

| SMILES | activity change, negative = cytotoxicity | Potency |
| --- | --- | --- |
| Cc1cccc(C)c1NC1=NCCCS1 | -14.9% (inactive) |  |
| CNCCC(Oc1ccc(C(F)(F)F)cc1)c1ccccc1 (centres undefined) |  | 28.2 µM (active) |
| Cc1cccc(C)c1NC(=O)CN1CCCC1=O | -6.98% (inactive) |  |
| CC(O)(CS(=O)(=O)c1ccc(F)cc1)C(=O)Nc1ccc(C#N)c(C(F)(F)F)c1 (centres undefined) | -9.14% (inactive) |  |
| CCCN1CCC[C@@H]2Cc3nc(N)ncc3C[C@H]21 | 0.821% (inactive) |  |
| COc1ccccc1N1CCNCC1 | -24.1% (inactive) |  |
| Nc1ccncc1 | -16% (inactive) |  |
| COc1ccc(C(CN(C)C)C2(O)CCCCC2)cc1 (centres undefined) | -17.8% (inactive) |  |
| Cc1ncc(CNC(=O)N(CCCl)N=O)c(N)n1 | -3.9% (inactive) |  |
| CCC1(C2=NCCN2)Cc2ccccc2O1 (centres undefined) | -6.98% (inactive) |  |
| O=C1NCN(c2ccccc2)C12CCN(CC1COc3ccccc3O1)CC2 (centres undefined) | -11.7% (inactive) |  |
| CCCC(C)(COC(N)=O)COC(=O)NC(C)C (centres undefined) | 2.95% (inactive) |  |
| CC(C)NCC(O)c1ccc(O)c(O)c1 (centres undefined) | -22.8% (inactive) |  |
| CC(=O)[C@H]1CC[C@H]2[C@@H]3CC[C@H]4C[C@H](O)CC[C@]4(C)[C@H]3C(=O)C[C@]12C | -9.47% (inactive) |  |
| N#CC(C#N)=Cc1ccc(O)c(O)c1 | -15.7% (inactive) |  |
| Cc1cc2c(C(C)C)c(O)c(O)c(C=O)c2c(O)c1-c1c(C)cc2c(C(C)C)c(O)c(O)c(C=O)c2c1O |  | 10 µM (active) |
| c1ccc(C2CC2)c(OCC2=NCCN2)c1 | -13.9% (inactive) |  |
| NCC(CC(=O)O)c1ccc(Cl)cc1 (centres undefined) | -13.1% (inactive) |  |
| CC[C@@H](CO)NC(=O)[C@@H]1C=C2c3cccc4[nH]cc(c34)C[C@H]2N(C)C1 | -7.92% (inactive) |  |
| NN=C(N)N |  | inactive |
| CC(=O)[C@H]1CC[C@H]2[C@@H]3CC[C@H]4C[C@](C)(O)CC[C@]4(C)[C@H]3CC[C@]12C | -2.89% (inactive) |  |
| c1ccc2c(c1)OCC(C1=NCCN1)O2 (centres undefined) |  | 22.4 µM (active) |
| O=c1[nH]c2ccccc2n1C1CCN(CCCC(c2ccc(F)cc2)c2ccc(F)cc2)CC1 | -4.18% (inactive) |  |
| CCCN1CCC[C@@H]2Cc3[nH]ncc3C[C@H]21 |  | inactive |
| NCC(O)c1ccc(O)cc1 (centres undefined) | -13.9% (inactive) |  |
| CC(C)=CCOc1c2occc2cc2ccc(=O)oc12 | -8.68% (inactive) |  |
| CNCC(O)c1ccc(O)cc1 (centres undefined) | -5.89% (inactive) |  |
| Fc1ccc(C(OCCN2CCN(CCCc3ccccc3)CC2)c2ccc(F)cc2)cc1 |  | 35.5 µM (active) |
| NCC1(CC(=O)O)CCCCC1 | -5.21% (inactive) |  |
